Records with an inconclusive call do not appear. Where a call stands in place of a potency, no number is given. The source made the active and inactive calls. The call rests on the fitted dose curve; in most records, active means well fitted inhibition curve with a large enough effect in the signal ratio in the repeat runs; inconclusive means weak or mixed curves, or effect the other way; inactive means flat fitted curve, though single readings scatter; the % refers to the signal ratio.
experiment: qHTS assay for small molecule disruptors of the mitochondrial membrane potential (AID 720635); conditions: HepG2 mitochondrial membrane potential, Mito-MPS dye ratio; series mostly up to 83.2 µM
Description: U.S. Tox21 Program National Center for Advancing Translational Sciences [NCATS] NIH Chemical Genomics Center [NCGC] U.S. Environmental Protection Agency [EPA] National Institutes of Environmental Health Sciences [NIEHS] National Toxicology Program [NTP] U.S. Food and Drug Administration [FDA] Tox21 Assay Overview: Mitochondrial membrane potential (MMP), one of the parameters for mitochondrial function, is generated by mitochondrial electron transport chain that creates an electrochemical gradient by a series of redox reactions. This gradient drives the synthesis of ATP, a crucial molecule for various cellular processes. Measuring MMP in living cells is commonly used to assess the effect of chemicals on mitochondrial function. […] The dye accumulates in the mitochondria of healthy cells as aggregates, with red fluorescence. The mitochondrial potential collapses and the dye can no longer accumulate in the mitochondria and remains in the cytoplasm in monomers, with green fluorescence.
Tox21 Assay Protocol Summary: 2,000 HepG2 cells in 5 uL/well were dispensed into black, clear-bottom 1536-well plates using a Multidrop Combi (Thermo Scientific) dispenser. The assay plates were incubated overnight at 37C to allow cells to attach to the wells, followed by the transfer of 23 nL compound or DMSO vehicle by a pin tool (Kalypsys). The plates were incubated for 1 hr at 37C and 5% CO2, followed by the addition of 5 uL of 2X Mito-MPS dye (BD Biosciences) into each well using Flying Reagent Dispenser (Aurora Discovery) and then following 30 min incubation at 37C. Fluorescence intensity (490nm excitation and 535nm emission for monomers; and 540nm excitation and 590nm emissions for aggregates) was measured using an Envision plate reader.
Potency means the concentration at half of the fitted maximal effect.

| SMILES | Potency |
| --- | --- |
| CCOP(=S)(OCC)SCn1nnc2ccccc2c1=O | 27.3 µM (active) |
| Clc1cccc(SC2CCNCC2)n1 | inactive |
| C[C@@H]1CC[C@H]2[C@@H](C)C(=O)O[C@@H]3O[C@@]4(C)CC[C@@H]1[C@]32OO4 | inactive |
| O=C(Nc1ccccc1)Nc1cnns1 | 3.06 µM (active) |
| Cc1ccc(-c2c(Cl)nc(C#N)n2S(=O)(=O)N(C)C)cc1 | 1.09 µM (active) |
| COP(=S)(OC)Oc1ccc([N+](=O)[O-])cc1Cl | 24.3 µM (active) |
| C[C@H]1CNCCc2ccc(Cl)cc21 | inactive |
| CCCCNP(N)(N)=S | inactive |
| CCCCCCCCCC(=O)O[C@H]1CC[C@H]2[C@@H]3CCC4=CC(=O)CC[C@@H]4[C@H]3CC[C@]12C | inactive |
| O=C(CBr)c1ccccc1 | inactive |
| CC(Cl)Cl | inactive |
| ClC=C(Cl)Cl | inactive |
| COc1nn(C(=O)NS(=O)(=O)c2ccccc2OC(F)(F)F)c(=O)n1C | inactive |
| CCCCCCC#N | inactive |
| S=C=NCc1ccccc1 | 55 µM (active) |
| O=C(OC1CCCCC1)c1ccccc1C(=O)OC1CCCCC1 | 28.8 µM (active) |
| [O-][Cl+]O | inactive |
| CCC(C)(NC(=O)c1cc(Cl)c(C)c(Cl)c1)C(=O)CCl (stereo not given) | 17.3 µM (active) |
| CCOP(=O)(OCC)Oc1ccc([N+](=O)[O-])cc1 | inactive |
| CCBr | inactive |

| SMILES | Potency |
| --- | --- |
| O=C(NCc1cccnc1)Nc1ccc([N+](=O)[O-])cc1 | 24.3 µM (active) |
| Cl/C=C\Cl | inactive |
| CNP(=O)(OC)Oc1ccc(C(C)(C)C)cc1Cl (stereo not given) | inactive |
| CCOP(=O)(OCC)SCCSCC | inactive |
| CCOc1nc(F)cc2nc(S(=O)(=O)Nc3c(Cl)cccc3Cl)nn12 | inactive |
| CCCCc1c(C)nc(NCC)nc1OS(=O)(=O)N(C)C | 21.7 µM (active) |
| C=CC(=O)OCC(C)O (stereo not given) | inactive |
| CO[C@@H]1[C@H](OC(=O)NC(=O)CCl)CC[C@]2(CO2)[C@H]1[C@@]1(C)O[C@@H]1CC=C(C)C | inactive |
| O=C1c2ccccc2C(=O)C1C(=O)C(c1ccccc1)c1ccccc1 | 21.1 µM (active) |
| NC(=O)C(Cl)(Cl)Cl | inactive |
| COP(=S)(Oc1cc(Cl)c(Br)cc1Cl)c1ccccc1 (stereo not given) | 48.6 µM (active) |
| C=CCC1([C@H](C)CCC)C(=O)NC(=O)NC1=O | inactive |
| COc1cc(CC(C)N)cc2c1OCO2 (stereo not given) | inactive |
| II | 19.3 µM (active) |
| O=C(C(Cl)(Cl)Cl)C(Cl)(Cl)Cl | inactive |
| [CH3][Sn]([CH3])([Cl])[Cl] | inactive |
| CCn1cc[n+](C)c1 | inactive |
| Nc1ccc([N+](=O)[O-])cc1[N+](=O)[O-] | 29.9 µM (active) |
| Cn1cc[n+](C)c1 (tested in a mixture with another compound) | inactive |
| CCCC(=O)Cl | inactive |
